Inconclusive results are not listed. Unmarked numbers belong to inactive results. Calls of active or inactive are those of the source. Calls come from the whole dose curve; as a rule, active = well fitted curve in the direction sought with a large enough effect; inconclusive = small, poorly fitted or top-dose-only effect, or another doubt; inactive = no such curve, though single readings can be large; an effect the other way counts as inactive or inconclusive. Bridge positions count the residues as written; N and C are the ends. Square brackets hold non-standard residues; d marks the D form. Side chains are listed from the residue outwards. Peptide text beside a SMILES is read from it. * marks the point of attachment. Phg(4-OMe) = COc1ccc([C@H](N)C(=O)O)cc1; d(aIle) = CC[C@H](C)[C@@H](N)C(=O)O; d(aThr) = C[C@@H](O)[C@@H](N)C(=O)O; NMeF = CN[C@@H](Cc1ccccc1)C(=O)O; Isobutyryl = CC(C)C(=O)*
Assay: Vero-766 cells viability qHTS against the NCATS CANVASS Library: Counterscreen for Zika virus inhibition assay (AID 1347394); note: nearly all actives have a fitted effect of over 60% in size; note: potency is the fitted concentration of half-maximal effect
Settings: Vero 766 viability, CellTiter-Glo luminescence, 72 h; series mostly up to 46.1 µM; activity change, negative = cytotoxic: at the top concentration
Procedure, shortened: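 Vero 766 cells (1000/well), without Zika virus, were exposed to compounds for 72 h at 37C. Viability was measured by CellTiter Glo luminescence. Media-only wells served as 100% inhibition.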
% is set by controls: 0 for no effect and ±100 for the full control effect.

SMILES | activity change, negative = cytotoxic | Potency
O=C1CC2OCC=C3CN4C5CC3C2[C@@H]2N1c1ccccc1[C@]52C[C@@H]4C1=C[C@H]2C3CC4N(CC[C@@]45c4ccccc4N(C1=O)[C@@H]25)C/C3=C/CO (some centres not stated) | -12.5% | –
CCC(=O)CCCCC[C@@H]1NC(=O)[C@H]2CCCCN2C(=O)[C@H](C(C)C)NC(=O)[C@H](Cc2cn(OC)c3ccccc23)NC1=O | – | 5.88 µM (active)
C/C(=C\[C@H](C)C(=O)CCCC1CC(=O)NC(=O)C1)[C@@H]1OC(=O)/C=C/CC/C=C/[C@H](O)[C@@H](O)[C@@H]1C | -15.1% | –
C/C=C(/C)c1c(Cl)c(O)c(C)c2c1Oc1c(Cl)c(O)c(Cl)c(C)c1C(=O)O2 | – | 7.41 µM (active)
C=C[C@@]1(C)CC[C@@H]([C@H](C)C(=O)/C=C/C(C)(C)O)O1 | -8.55% | –
C=CC(CCCCC)C1C(=O)NC(=O)C1C(=O)C1C(/C=C/C)C=CC2CC(C(=O)O)CC(C)C21 (configuration not stated) | – | 23.4 µM (active)
C=C1CC[C@@H](O[C@H]2C[C@@](O)([C@H](C)NC(=O)c3[nH]c(C)c(Cl)c3Cl)[C@H](O)[C@@H](C)O2)[C@@H]2C=C[C@H](C)C(/C(O)=C3/C(=O)[C@H](C(C)C)N([C@@H]4O[C@H](C)[C@H](OC(N)=O)[C@H](OC(C)=O)[C@@H]4OC)C3=O)[C@@H]12 (some centres not stated) | -26.2% | –
COc1ccc([C@@H]2CC(=O)c3c(cc(O)c(C/C=C(\C)CCC=C(C)C)c3O)O2)cc1 | -18.7% [at 9.19 µM] | –
CC[C@H](C)[C@H]1NC(=O)[C@@H](NC(=O)C(C)C)[C@@H](C)OC(=O)[C@H](COC(=O)CNC(C)=O)NC(=O)[C@@H]([C@@H](C)O)NC(=O)[C@H](Cc2ccccc2)N(C)C(=O)[C@H](c2ccc(OC)cc2)NC1=O (Isobutyryl-T[d(aIle)][Phg(4-OMe)][NMeF][d(aThr)]S([Gly-Ac]); ester 1-C) | -26.9% | –
C[n+]1cc2cc(C(N)=O)[nH]c3c(=N)c(Cl)c(N)c1c23 | 3.71% | –
C/C1=C/[C@@H](C)[C@H](O)[C@@H](O)/C=C/CC/C=C/C(=O)O[C@@H]1[C@H](C)C(=O)CCCC1CC(=O)NC(=O)C1 | -19.9% | –
CC(=O)Oc1cc2c(c(OC(C)=O)c1C1CCc3cc(Cl)c(Cl)n31)C(=O)n1c-2cc(Cl)c1Cl (configuration not stated) | – | 9.33 µM (active)
COc1ccc2[nH]c3c(c2c1)CCN1C[C@H]2C[C@@H](OC(=O)c4cc(OC)c(OC)c(OC)c4)[C@H](OC)[C@@H](OC)[C@H]2C[C@H]31 | -29.5% | –
O[C@H]1c2ccccc2-c2c3c(cc4c2[C@@H]1NCC4)OCO3 | – | 20.9 µM (active)
C[C@]12CC[C@]3(C1)[C@H](CC2=O)C[C@@H](OC(=O)c1ccccc1)[C@H]1[C@](C)(C(=O)O)CCC[C@@]13C | – | 6.6 µM (active)
C=C[C@](Cl)(CBr)CCC=C(C)C | 2.21% | –
C=C1CC[C@@H](Br)C(C)(C)[C@]12CC=C(C)C(=O)C2 | -11.9% | –
COc1cc2c(cc1OC)[C@@H](c1ccc3c(c1)OCO3)C(C)C(C)C2=O (some centres not stated) | -14.7% | –
C[C@H]1C=C[C@H]2CCCC[C@@H]2[C@H]1C(=O)[C@H]1CC2=C(C(=O)O)CCN2C1=O | -5.34% | –
C/C(=C\[C@H](C)C(=O)/C=C/CC1CC(=O)NC(=O)C1)[C@@H]1OC(=O)/C=C/CC/C=C/C[C@@H](O)[C@@H]1C | -27.2% | –
COc1cc(O)c(C(=O)[C@@H]2[C@H](CC=C(C)C)C(C)=CC[C@H]2c2ccccc2)c(O)c1 | – | 23.4 µM (active)
C=C(C)CC[C@H](Cc1c(O)cc(O)c2c1O[C@H](c1ccc(O)cc1)CC2=O)C(=C)C | – | 18.6 µM (active)
COc1cc(/C=C/C(=O)OC[C@@H](Cc2ccc(O)c(OC)c2)[C@@H](COC(=O)/C=C/c2ccc(O)c(OC)c2)Cc2ccc(O)c(OC)c2)ccc1O | – | 7.41 µM (active)
C=CC(CCCCC)C1C(=O)NC(=O)C1C(=O)C1C2C(C)CC(C(=O)O)CC2CC1(O)C(=O)/C=C/C (configuration not stated) | -26.5% | –
C[C@]12CCC[C@](C)(C(=O)O)[C@@H]1CC[C@@]1(C)c3cocc3CC[C@H]21 | -0.469% | –
COc1c(O)cc2c(c1O)C(=O)c1c(coc1C)C2=O | -25.2% | –
CC(C)C[C@@H]1c2c(O)c(C=O)c(O)c(C=O)c2O[C@]2(C)C=C[C@@H](C(C)C)C[C@H]12 | -10.2% | –
CO[C@H]1[C@@H](OC(=O)/C(C)=C\[C@@H]2O[C@@H]2[C@H]2O[C@H]2C)[C@H](O)[C@H](OCC23C[C@@H]4[C@H](C)CC[C@H]4C4(C=O)CC2C=C(C(C)C)C34C(=O)O)O[C@@H]1C (some centres not stated) | -14.6% | –
CC[C@H]1[C@H](C)[C@H](c2cc(OC)c(OC)cc2OC)[C@@H](C)[C@H](c2cc(OC)c(OC)cc2OC)[C@@]12C=C(OC)C(=O)C=C2OC | 4.52% | –

Assay: qHTS for inhibitors of Wild type Zika virus screened against the NCATS CANVASS Library (AID 1347396);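 note: ATP luminescence of surviving cells so rescue from viral cell killing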
Settings: Vero cells, Zika virus CPE, CellTiter-Glo, 72 h; series mostly up to 45.9 µM; activity change, negative = antiviral: at the top concentration
Procedure, shortened: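 Using ATP-based luminescence (CellTiter Glo), this screen scores rescue of Vero 766 cells from wild-type Zika killing at 72 h post-infection. Compounds are tested in a concentration series.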

SMILES | activity change, negative = antiviral [%]
Cc1occ2c1C(=O)c1c(cc(O)c(O)c1O)C2=O | 47.1
O=C1CC2OCC=C3CN4C5CC3C2[C@@H]2N1c1ccccc1[C@]52C[C@@H]4C1=C[C@H]2C3CC4N(CC[C@@]45c4ccccc4N(C1=O)[C@@H]25)C/C3=C/CO (some centres not stated) | 43.8
C/C(=C\[C@H](C)C(=O)CCCC1CC(=O)NC(=O)C1)[C@@H]1OC(=O)/C=C/CC/C=C/[C@H](O)[C@@H](O)[C@@H]1C | 21
C=C[C@@]1(C)CC[C@@H]([C@H](C)C(=O)/C=C/C(C)(C)O)O1 | 22.9
C=C1CC[C@@H](O[C@H]2C[C@@](O)([C@H](C)NC(=O)c3[nH]c(C)c(Cl)c3Cl)[C@H](O)[C@@H](C)O2)[C@@H]2C=C[C@H](C)C(/C(O)=C3/C(=O)[C@H](C(C)C)N([C@@H]4O[C@H](C)[C@H](OC(N)=O)[C@H](OC(C)=O)[C@@H]4OC)C3=O)[C@@H]12 (some centres not stated) | 19.3
O=c1cc(-c2ccc(O)c(O)c2)oc2cc(O[C@@H]3O[C@H](CO)[C@@H](O)[C@H](O)[C@H]3O)cc(O)c12 | 9.42
CC[C@H](C)[C@H]1NC(=O)[C@@H](NC(=O)C(C)C)[C@@H](C)OC(=O)[C@H](COC(=O)CNC(C)=O)NC(=O)[C@@H]([C@@H](C)O)NC(=O)[C@H](Cc2ccccc2)N(C)C(=O)[C@H](c2ccc(OC)cc2)NC1=O (Isobutyryl-T[d(aIle)][Phg(4-OMe)][NMeF][d(aThr)]S([Gly-Ac]); ester 1-C) | -7.29
C[n+]1cc2cc(C(N)=O)[nH]c3c(=N)c(Cl)c(N)c1c23 | 16.9
C/C1=C/[C@@H](C)[C@H](O)[C@@H](O)/C=C/CC/C=C/C(=O)O[C@@H]1[C@H](C)C(=O)CCCC1CC(=O)NC(=O)C1 | 8.23
COc1ccc2[nH]c3c(c2c1)CCN1C[C@H]2C[C@@H](OC(=O)c4cc(OC)c(OC)c(OC)c4)[C@H](OC)[C@@H](OC)[C@H]2C[C@H]31 | -2.25
CC(C)=CC[C@H]1C[C@@]2(CC=C(C)C)C(=O)[C@](CC=C(C)C)(C(=O)C(C(=O)c3ccccc3)=C2O)C1(C)C | -22.8
CC(=O)O[C@H]1c2ccccc2-c2c3c(cc4c2[C@@H]1N(C(C)=O)CC4)OCO3 | -26
C=C[C@](Cl)(CBr)CCC=C(C)C | -2.25
C=C1CC[C@@H](Br)C(C)(C)[C@]12CC=C(C)C(=O)C2 | 5.92
COc1cc2c(cc1OC)[C@@H](c1ccc3c(c1)OCO3)C(C)C(C)C2=O (some centres not stated) | -3.09
C[C@H]1C=C[C@H]2CCCC[C@@H]2[C@H]1C(=O)[C@H]1CC2=C(C(=O)O)CCN2C1=O | -16.8
C/C(=C\[C@H](C)C(=O)/C=C/CC1CC(=O)NC(=O)C1)[C@@H]1OC(=O)/C=C/CC/C=C/C[C@@H](O)[C@@H]1C | 61.9
CC(C)[C@]12CC[C@@]3(C)[C@H](C)CC[C@H](O)[C@@]3(CC1)c1cc3c(cc12)[nH]c1ccccc13 | 63.7
CC(C)=CCC[C@]12c3cc4c(cc3CC[C@@]1(C)[C@H](C)CC[C@@H]2O)[nH]c1ccccc14 | 19.6
Oc1ccc(C2Oc3cc(O)c4c(c3[C@@H]2c2cc(O)cc(O)c2)[C@H]2C(c3ccc(O)cc3)c3c(O)cc5c(c3[C@H]2C4c2ccc(O)cc2)[C@H](c2cc(O)cc(O)c2)C(c2ccc(O)cc2)O5)cc1 (some centres not stated) | 11.2
C=CC(CCCCC)C1C(=O)NC(=O)C1C(=O)C1C2C(C)CC(C(=O)O)CC2CC1(O)C(=O)/C=C/C (configuration not stated) | 36.4
C[C@]12CCC[C@](C)(C(=O)O)[C@@H]1CC[C@@]1(C)c3cocc3CC[C@H]21 | 2.69
COc1c(O)cc2c(c1O)C(=O)c1c(coc1C)C2=O | 11.7
CC(C)C[C@@H]1c2c(O)c(C=O)c(O)c(C=O)c2O[C@]2(C)C=C[C@@H](C(C)C)C[C@H]12 | -3.45
COc1cc2c(c(O)c1O)C(=O)c1c(coc1C)C2=O | 3.56
CO[C@H]1[C@@H](OC(=O)/C(C)=C\[C@@H]2O[C@@H]2[C@H]2O[C@H]2C)[C@H](O)[C@H](OCC23C[C@@H]4[C@H](C)CC[C@H]4C4(C=O)CC2C=C(C(C)C)C34C(=O)O)O[C@@H]1C (some centres not stated) | 6.13
C/C=C/C1C=CC2CC(C)CC(C)C2C1C(=O)CC(=O)NC(CO)C/C=C/CCCCC (configuration not stated) | -12.1
CC[C@H]1[C@H](C)[C@H](c2cc(OC)c(OC)cc2OC)[C@@H](C)[C@H](c2cc(OC)c(OC)cc2OC)[C@@]12C=C(OC)C(=O)C=C2OC | 21.7

Source: PubChem BioAssay (NCATS)
